From PubChem
This excerpt belongs to a sample that is enriched for hits.
DUX4 inh = DUX4-mediated transcription inhibition; activity change, negative = inhibition, % (no concentration beside the values); AID 1224904; actives 0.8% (n = 37,000); 293T-iDUX4 ZSCAN4-Gaussia luciferase reporter, 24 h; stronger effect = lower value;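 active = mean inhibition of at least 10% in the main channel, exceeding the control channel by a set limit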;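 also: 0% = median of neutral control wells and -100% = median of positive control wells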
Starred values were filed as active, the others as inactive; ! = not active in a repeat.

SMILES	DUX4 inh
O=C(CN1CCOCC1)N1C[C@@H]2N[C@H](C1)C2c1ccc(/C=C/c2ccccc2)cc1 (some centres not stated)	-5
CC(=O)N1CC2(C1)[C@@H](c1ccc(-c3ccc(C#N)cc3)cc1)[C@@H](CO)N2C(C)=O	10
OC[C@H]1[C@@H](c2ccc(C#Cc3cccnc3)cc2)[C@H]2CN(Cc3ccccc3F)CCCCN21	-43*
O=C1CNC[C@H]2[C@@H](c3ccc(C#CC4CCCCC4)cc3)[C@H](CO)N12	16
O=C(C1CC1)N1CCCCN2[C@H](CO)[C@@H](c3ccc(-c4cccc(F)c4)cc3)[C@H]2C1	0
OC[C@@H]1[C@H](c2ccc(C#Cc3ccccc3)cc2)[C@@H]2CN(CC3CCOCC3)CCCCN12	8
CC(C)(O)C#Cc1ccc([C@@H]2[C@@H](CO)N3CCCCN(C(=O)c4ccc(F)cc4)C[C@H]23)cc1	1
CCCNC(=O)N1C[C@@H]2N[C@H](C1)C2c1ccc(-c2cccnc2)cc1 (some centres not stated)	-1
CC(C)[C@H]1CCc2cnnn2COC[C@H](c2ccccc2)NC1=O	1
O=C(CN1CCOCC1)N1CCCCN2[C@H](CO)[C@@H](c3ccc(C#Cc4ccccc4F)cc3)[C@@H]2C1	-36*
O=C(c1cccc(F)c1)N1CC[C@@H]2[C@H](CO)Nc3ccc(C#CC4CC4)cc3[C@@H]21	6
COc1ccc2c3c(n(C)c2c1)[C@@H](CO)N(Cc1ccccc1Cl)CC31CN(C(C)=O)C1	6
CC(C)(C)[S@@](=O)N1Cc2cc(C(=O)N3CCOCC3)nc(-c3cccc(C4=CCCC4)c3)c2[C@H]1CCO	7
Cc1ccccc1S(=O)(=O)N1CC[C@H]2[C@@H](CO)N(C)c3ccc(Br)cc3[C@H]21	-3
O=C(c1cccc(F)c1)N1CCCCN2[C@H](C1)[C@@H](c1ccc(/C=C/c3ccccc3)cc1)[C@@H]2CO	-41*
Cc1cccc(-c2ccc(C3[C@@H]4CN(C(=O)Cc5ccncc5)C[C@H]3N4)cc2)c1 (some centres not stated)	1
O=C(O)C[C@H]1C[C@H]2c3cc(NC(=O)Nc4ccccc4)ccc3O[C@H]2[C@H](CO)O1	2
CC(=O)N1C[C@@H]2[C@H](c3ccccc31)[C@@H](CO)N2C(=O)CC1CC1	1
C[C@H](CO)N1C[C@H](C)[C@@H](CN(C)C(=O)c2ccc(F)cc2)OCc2ccccc2-c2c(n(C)c3ccccc23)C1=O	-8
COc1ccccc1CNC(=O)C[C@H]1C[C@H]2c3cc(NC(=O)Cc4ccncc4)ccc3O[C@H]2[C@H](CO)O1	-34*
C[C@H](CO)N1C[C@H](C)[C@H](CN(C)C)Oc2ccc(NC(=O)Nc3ccc4c(c3)OCO4)cc2C1=O	4
C[C@H]1CN([C@@H](C)CO)C(=O)CCCn2nncc2CO[C@@H]1CN(C)Cc1ccc(C(=O)O)cc1	0
COCC#Cc1ccc([C@@H]2[C@H]3CN(S(=O)(=O)c4ccc(OC)cc4)CCCCN3[C@H]2CO)cc1	0
O=C(CN1CCOCC1)N1CCCCN2[C@H](CO)[C@H](c3ccc(/C=C/c4ccccc4)cc3)[C@H]2C1	5
N#Cc1ccc(-c2ccc(C3[C@@H]4CN(C(=O)Cc5ccccc5)C[C@H]3N4)cc2)cc1 (some centres not stated)	-53*!
SMILES	DUX4 inh
CC(C)(O)C#Cc1ccc([C@@H]2[C@@H](CO)N3CCCCN(Cc4ccccc4F)C[C@@H]23)cc1	16
COCC#Cc1ccc([C@@H]2[C@@H](CO)N3CCCCN(S(=O)(=O)c4ccc(OC)cc4)C[C@H]23)cc1	-1
COc1ccc2c3c(n(C)c2c1)[C@H](CO)N(C(C)=O)CC31CN(Cc2cccnc2)C1	11
COc1ccccc1-c1ccc(C2[C@@H]3CN(Cc4nccs4)C[C@H]2N3)cc1 (some centres not stated)	-43*
CC(C)CC#Cc1ccc([C@@H]2[C@H](CO)N3CCCCN(S(=O)(=O)c4ccc(F)cc4)C[C@@H]23)cc1	1
O=S(=O)(Cc1ccccc1)N1CCCCN2[C@H](CO)[C@H](c3ccc(-c4ccc(F)cc4)cc3)[C@@H]2C1	-7
O=S(=O)(c1cccs1)N1CCCCN2[C@@H](CO)[C@H](c3ccc(Br)cc3)[C@@H]2C1	-14*
Cc1ccccc1-c1ccc([C@H]2[C@H](CO)N3C(=O)CN(C(=O)NC4CCCC4)C[C@@H]23)cc1	3
C[C@H](CO)N1C[C@H](C)[C@@H](CN(C)Cc2ccc(C(=O)O)cc2)OCc2cnnn2CCCC1=O	7
C[C@H](CO)N1C[C@H](C)[C@@H](CN(C)C(=O)CCCN(C)C)OCCCC[C@H](C)Oc2ccc(NS(=O)(=O)c3cn(C)cn3)cc2C1=O	1
CC(=O)N1CCCCN2[C@@H](CO)[C@H](c3ccc(C#Cc4ccccc4F)cc3)[C@@H]2C1	-10
